Results from the supplement of paper PMC10849652.
About 7,900 targets were measured; listed, in parts, are those with a hit and a random draw of the rest. About 0.6% of all pairs of compound and target were hits. Unmarked numbers belong to inactive results.

Columns and labels:
Assay in all cases: log2 fold change, soluble protein after heating vs DMSO (PISA); higher = thermal stabilisation; K562 cells, 10 uM, 30 min; active = over 0.2 and 3.5 SD of the protein, either way, in both replicates (recomputed)
bafetinib = compound: Cc1ccc(NC(=O)c2ccc(CN3CC[C@H](N(C)C)C3)c(C(F)(F)F)c2)cc1Nc1nccc(-c2cncnc2)n1 [bafetinib]
Summary of the method: (§1)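 Soluble protein was quantified by TMTpro 16plex LC-MS/MS after channel sums were equalised. It was obtained as the supernatant after 21,000xg for 90 min from pooled aliquots of K562 cells (2×10^6 cells/mL, 10 μM compound, 30 min) heated for 3 min across 48°C-58°C and extracted in PBS with 0.5% NP-40 at 4°C. Thermal stability values are relative to control samples and come from duplicates. They are given as log2 fold changes.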

[1] = compound: Cc1cccc(CC(=O)N2CCc3c2ccc(-c2cn(C)c4ncnc(N)c24)c3F)n1
Summary of the method: as §1

nilotinib = compound: Cc1cn(-c2cc(NC(=O)c3ccc(C)c(Nc4nccc(-c5cccnc5)n4)c3)cc(C(F)(F)F)c2)cn1 [nilotinib]
Summary of the method: as §1

[2] = compound: Cc1nc(Nc2n[nH]c3c2CN(C(=O)N[C@H](CN(C)C)c2ccccc2)C3(C)C)c2sccc2n1
Summary of the method: as §1

dasatinib = compound: Cc1nc(Nc2ncc(C(=O)Nc3c(C)cccc3Cl)s2)cc(N2CCN(CCO)CC2)n1 [dasatinib]
Summary of the method: as §1

[3] = compound: Cc1ncc(-c2ccnc(Nc3ccc(S(C)(=O)=O)cc3)n2)n1C(C)C
Summary of the method: as §1

[4] = compound: Cn1cc(-c2ccc3c(c2)CCN3C(=O)Cc2cccc(C(F)(F)F)c2)c2c(N)ncnc21
Summary of the method: as §1

[5] = compound: Cn1cc(-c2ccc3nnc(C(F)(F)c4ccc5ncccc5c4)n3n2)cn1
Summary of the method: as §1

tipifarnib = compound: Cn1cncc1[C@@](N)(c1ccc(Cl)cc1)c1ccc2c(c1)c(-c1cccc(Cl)c1)cc(=O)n2C [tipifarnib]
Summary of the method: as §1

mubritinib = compound: FC(F)(F)c1ccc(/C=C/c2nc(COc3ccc(CCCCn4ccnn4)cc3)co2)cc1 [mubritinib]
Summary of the method: as §1

[6] = compound: NC(=O)Nc1cc(-c2cccc(F)c2)sc1C(=O)N[C@H]1CCCNC1
Summary of the method: as §1

[7] = compound: NC(=O)c1cnc(N[C@@H]2CCCC[C@@H]2N)nc1Nc1cccc(-n2nccn2)c1
Summary of the method: as §1

[8] = compound: NC1(c2ccc(-c3nc4ccn5c(=O)[nH]nc5c4cc3-c3ccccc3)cc2)CCC1
Summary of the method: as §1

[9] = compound: NCC(=O)Nc1ccc(-n2nc(C(F)(F)F)cc2-c2ccc3c(ccc4ccccc43)c2)cc1
Summary of the method: as §1

entinostat = compound: Nc1ccccc1NC(=O)c1ccc(CNC(=O)OCc2cccnc2)cc1 [entinostat]
Summary of the method: as §1

vorinostat = compound: O=C(CCCCCCC(=O)Nc1ccccc1)NO [vorinostat]
Summary of the method: as §1

citarinostat = compound: O=C(CCCCCCNC(=O)c1cnc(N(c2ccccc2)c2ccccc2Cl)nc1)NO [citarinostat]
Summary of the method: as §1

silmitasertib = compound: O=C(O)c1ccc2c(c1)nc(Nc1cccc(Cl)c1)c1ccncc12 [silmitasertib]
Summary of the method: as §1

[10] = compound: O=C1NC(=O)C(c2cnc3ccccn23)=C1c1cn2c3c(cc(F)cc13)CN(C(=O)N1CCCCC1)CC2
Summary of the method: as §1

[11] = compound: c1cc(OCCN2CCCCC2)cc(-c2n[nH]c3ccc(-c4nnc[nH]4)cc23)c1
Summary of the method: as §1

Sequence of UniProt Q08431 (Q08431 whole entry, looked up): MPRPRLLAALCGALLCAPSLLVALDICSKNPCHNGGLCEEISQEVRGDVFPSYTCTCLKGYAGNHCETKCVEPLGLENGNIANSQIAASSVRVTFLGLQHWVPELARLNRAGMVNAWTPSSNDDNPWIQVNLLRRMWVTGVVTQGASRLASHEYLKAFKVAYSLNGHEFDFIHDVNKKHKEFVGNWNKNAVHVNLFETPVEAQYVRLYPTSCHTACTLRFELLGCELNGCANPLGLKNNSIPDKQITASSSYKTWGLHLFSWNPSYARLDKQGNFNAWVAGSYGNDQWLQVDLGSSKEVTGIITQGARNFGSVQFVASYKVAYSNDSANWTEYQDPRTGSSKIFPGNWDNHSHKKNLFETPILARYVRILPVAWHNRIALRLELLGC
Sequence of UniProt P45984 (P45984 whole entry, looked up): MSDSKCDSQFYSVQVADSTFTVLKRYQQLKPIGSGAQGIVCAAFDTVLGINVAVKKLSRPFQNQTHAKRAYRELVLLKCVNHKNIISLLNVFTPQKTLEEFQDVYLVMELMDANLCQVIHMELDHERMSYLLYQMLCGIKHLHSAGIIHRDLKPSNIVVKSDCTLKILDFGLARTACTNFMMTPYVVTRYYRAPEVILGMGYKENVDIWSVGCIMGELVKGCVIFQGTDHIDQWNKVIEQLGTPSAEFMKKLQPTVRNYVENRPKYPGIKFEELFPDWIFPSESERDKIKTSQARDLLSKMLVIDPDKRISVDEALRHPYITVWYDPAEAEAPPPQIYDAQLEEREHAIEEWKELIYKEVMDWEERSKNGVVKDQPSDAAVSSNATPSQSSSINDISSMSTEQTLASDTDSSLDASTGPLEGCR
Sequence of UniProt Q9UI26 (Q9UI26 whole entry, looked up): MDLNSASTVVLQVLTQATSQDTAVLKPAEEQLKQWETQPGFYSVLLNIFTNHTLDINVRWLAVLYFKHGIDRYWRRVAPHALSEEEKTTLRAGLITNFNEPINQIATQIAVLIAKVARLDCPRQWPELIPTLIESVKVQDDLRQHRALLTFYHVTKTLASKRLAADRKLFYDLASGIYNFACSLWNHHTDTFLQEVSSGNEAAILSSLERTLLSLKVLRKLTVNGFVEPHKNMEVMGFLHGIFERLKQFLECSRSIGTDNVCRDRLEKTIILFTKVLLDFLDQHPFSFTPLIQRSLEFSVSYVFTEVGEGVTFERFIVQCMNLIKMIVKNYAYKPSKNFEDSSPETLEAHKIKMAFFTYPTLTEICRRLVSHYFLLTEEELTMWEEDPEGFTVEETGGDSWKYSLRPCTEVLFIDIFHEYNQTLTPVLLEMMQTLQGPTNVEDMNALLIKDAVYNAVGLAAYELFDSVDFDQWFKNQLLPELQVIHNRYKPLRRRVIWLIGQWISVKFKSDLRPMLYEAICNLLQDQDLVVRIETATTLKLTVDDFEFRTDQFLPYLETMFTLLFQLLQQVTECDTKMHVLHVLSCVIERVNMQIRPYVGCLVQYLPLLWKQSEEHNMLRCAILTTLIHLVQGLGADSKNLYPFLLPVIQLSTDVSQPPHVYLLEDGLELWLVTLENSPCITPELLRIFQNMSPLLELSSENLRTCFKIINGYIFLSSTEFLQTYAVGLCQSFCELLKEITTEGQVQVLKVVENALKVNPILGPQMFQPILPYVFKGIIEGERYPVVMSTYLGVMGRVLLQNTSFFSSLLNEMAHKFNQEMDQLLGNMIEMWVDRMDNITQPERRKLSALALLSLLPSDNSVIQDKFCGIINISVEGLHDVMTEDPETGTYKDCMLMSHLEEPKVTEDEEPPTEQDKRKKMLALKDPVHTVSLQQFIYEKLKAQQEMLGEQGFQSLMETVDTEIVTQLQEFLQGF
Sequence of UniProt P33947 (P33947 whole entry, looked up): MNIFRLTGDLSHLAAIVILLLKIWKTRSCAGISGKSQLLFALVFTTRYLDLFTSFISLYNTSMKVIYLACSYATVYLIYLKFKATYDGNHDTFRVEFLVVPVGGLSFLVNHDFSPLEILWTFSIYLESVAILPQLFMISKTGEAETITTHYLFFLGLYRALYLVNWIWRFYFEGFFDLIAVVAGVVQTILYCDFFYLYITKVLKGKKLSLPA
Sequence of UniProt Q6N075 (Q6N075 whole entry, looked up): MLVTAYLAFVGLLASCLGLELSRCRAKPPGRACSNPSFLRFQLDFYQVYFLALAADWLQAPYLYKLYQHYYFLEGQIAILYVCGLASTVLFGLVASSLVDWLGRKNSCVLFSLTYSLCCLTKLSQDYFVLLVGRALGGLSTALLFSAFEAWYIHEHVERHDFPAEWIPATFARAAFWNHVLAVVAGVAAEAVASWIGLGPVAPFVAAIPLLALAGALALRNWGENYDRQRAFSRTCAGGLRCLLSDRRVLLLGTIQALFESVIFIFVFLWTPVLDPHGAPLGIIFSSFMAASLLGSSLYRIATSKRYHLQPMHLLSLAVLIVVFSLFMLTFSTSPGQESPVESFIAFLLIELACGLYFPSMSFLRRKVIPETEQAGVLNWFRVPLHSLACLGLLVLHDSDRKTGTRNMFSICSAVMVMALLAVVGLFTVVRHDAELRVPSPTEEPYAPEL
Sequence of UniProt Q9NWZ3 (Q9NWZ3 whole entry, looked up): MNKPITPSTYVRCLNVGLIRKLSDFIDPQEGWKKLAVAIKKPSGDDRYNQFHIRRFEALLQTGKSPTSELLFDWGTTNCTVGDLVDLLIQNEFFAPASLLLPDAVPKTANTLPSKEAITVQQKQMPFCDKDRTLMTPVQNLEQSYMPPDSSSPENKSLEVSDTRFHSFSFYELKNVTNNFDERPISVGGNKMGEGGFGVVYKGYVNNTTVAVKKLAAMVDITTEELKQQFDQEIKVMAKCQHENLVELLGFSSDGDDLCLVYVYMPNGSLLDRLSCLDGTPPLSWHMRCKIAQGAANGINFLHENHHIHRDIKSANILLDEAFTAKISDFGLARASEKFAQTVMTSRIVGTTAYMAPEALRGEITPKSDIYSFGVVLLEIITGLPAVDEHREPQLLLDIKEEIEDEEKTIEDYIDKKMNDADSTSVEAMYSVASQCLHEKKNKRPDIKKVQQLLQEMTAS
Sequence of UniProt Q9H6V9 (Q9H6V9 whole entry, looked up): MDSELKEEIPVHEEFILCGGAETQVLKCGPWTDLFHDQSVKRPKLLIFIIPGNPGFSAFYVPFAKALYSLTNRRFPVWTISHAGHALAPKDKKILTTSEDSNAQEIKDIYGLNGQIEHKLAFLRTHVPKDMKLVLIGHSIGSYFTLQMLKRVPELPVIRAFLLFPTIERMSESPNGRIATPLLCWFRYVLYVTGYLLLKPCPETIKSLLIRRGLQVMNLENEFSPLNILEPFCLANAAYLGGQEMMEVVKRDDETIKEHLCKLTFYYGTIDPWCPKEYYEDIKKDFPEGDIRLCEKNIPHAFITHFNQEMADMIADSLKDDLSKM
Sequence of UniProt P49441 (P49441 whole entry, looked up): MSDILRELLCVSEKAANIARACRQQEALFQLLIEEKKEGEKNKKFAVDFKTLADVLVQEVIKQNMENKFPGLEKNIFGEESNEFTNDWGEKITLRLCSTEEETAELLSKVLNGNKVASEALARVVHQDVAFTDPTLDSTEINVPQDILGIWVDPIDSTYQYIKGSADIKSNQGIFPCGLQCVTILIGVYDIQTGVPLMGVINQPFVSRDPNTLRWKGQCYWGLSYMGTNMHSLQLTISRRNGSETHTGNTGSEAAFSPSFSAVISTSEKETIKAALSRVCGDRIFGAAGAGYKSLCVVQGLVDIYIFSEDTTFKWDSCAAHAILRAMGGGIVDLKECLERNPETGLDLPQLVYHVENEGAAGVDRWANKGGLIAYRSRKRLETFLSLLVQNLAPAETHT
Sequence of UniProt Q16891 (Q16891 whole entry, looked up): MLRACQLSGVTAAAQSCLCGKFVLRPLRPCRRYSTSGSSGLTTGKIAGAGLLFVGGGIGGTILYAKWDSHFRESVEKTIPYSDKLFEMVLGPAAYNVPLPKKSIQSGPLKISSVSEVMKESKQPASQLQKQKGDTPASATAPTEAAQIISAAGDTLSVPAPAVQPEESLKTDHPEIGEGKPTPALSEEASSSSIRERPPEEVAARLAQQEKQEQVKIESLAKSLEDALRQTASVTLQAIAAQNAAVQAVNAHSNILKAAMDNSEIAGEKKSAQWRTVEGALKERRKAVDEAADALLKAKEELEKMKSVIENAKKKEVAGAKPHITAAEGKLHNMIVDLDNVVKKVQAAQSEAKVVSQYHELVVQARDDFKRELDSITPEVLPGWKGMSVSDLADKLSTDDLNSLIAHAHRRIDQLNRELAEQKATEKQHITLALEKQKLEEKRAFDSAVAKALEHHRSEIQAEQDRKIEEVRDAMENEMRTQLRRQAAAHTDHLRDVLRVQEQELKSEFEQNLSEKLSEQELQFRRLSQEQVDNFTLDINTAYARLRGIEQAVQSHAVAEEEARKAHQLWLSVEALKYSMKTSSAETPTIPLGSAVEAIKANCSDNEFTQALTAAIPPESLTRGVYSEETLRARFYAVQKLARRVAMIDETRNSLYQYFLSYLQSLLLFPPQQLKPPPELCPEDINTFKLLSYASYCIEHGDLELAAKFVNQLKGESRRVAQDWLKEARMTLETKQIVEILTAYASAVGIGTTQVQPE
Sequence of UniProt Q8IW41 (Q8IW41 whole entry, looked up): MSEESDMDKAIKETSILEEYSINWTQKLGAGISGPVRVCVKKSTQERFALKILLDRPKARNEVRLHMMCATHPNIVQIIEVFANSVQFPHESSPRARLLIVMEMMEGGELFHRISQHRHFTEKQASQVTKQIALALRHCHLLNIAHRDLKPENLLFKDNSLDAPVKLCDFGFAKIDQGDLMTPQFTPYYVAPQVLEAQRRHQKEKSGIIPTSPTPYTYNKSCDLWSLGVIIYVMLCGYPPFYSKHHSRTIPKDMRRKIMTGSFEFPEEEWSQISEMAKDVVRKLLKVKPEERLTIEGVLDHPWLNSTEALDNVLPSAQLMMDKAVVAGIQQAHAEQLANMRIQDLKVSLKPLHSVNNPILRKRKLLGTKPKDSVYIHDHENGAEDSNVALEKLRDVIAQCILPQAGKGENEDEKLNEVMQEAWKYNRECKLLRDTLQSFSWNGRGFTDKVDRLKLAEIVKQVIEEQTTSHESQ

Target	log2 fold change (bafetinib)	log2 fold change [1]	log2 fold change (nilotinib)	log2 fold change [2]	log2 fold change (dasatinib)	log2 fold change [3]	log2 fold change [4]	log2 fold change [5]	log2 fold change (tipifarnib)	log2 fold change (mubritinib)	log2 fold change [6]	log2 fold change [7]	log2 fold change [8]	log2 fold change [9]	log2 fold change (entinostat)	log2 fold change (vorinostat)	log2 fold change (citarinostat)	log2 fold change (silmitasertib)	log2 fold change [10]	log2 fold change [11]
LYN (UniProt P07948)	0.26	0.008	0.062	-0.414 (active)	-0.419 (active)	-0.043	-0.06	0.034	-0.005	-0.003	0.385 (active)	0.048	-0.048	-0.016	-0.006	0.058	0.017	0.176	0.022	0.143
ILKAP (UniProt Q9H0C8)	0.028	0.079	0.052	-0.117	-0.208	0.02	0.036	0.045	-0.093	0.137	0.015	-0.052	-0.224	-0.164	0.038	0.06	0.123	0.004	-0.144	-0.003
IMMT isoform 2 (UniProt Q16891)	-0.081	0.11	-0.007	-0.002	0.144	-0.022	-0.037	0.037	0.065	0.066	0	-0.045	-0.044	-0.066	0.039	0.159	0.042	-0.066	0.064	0.008
MFN2 (UniProt O95140)	-0.106	0.068	-0.002	-0.022	-0.024	-0.01	-0.004	0.018	-0.004	0.019	-0.081	-0.088	-0.104	-0.168	0.014	-0.019	-0.021	-0.024	-0.019	-0.008
MAPKAPK5 (UniProt Q8IW41)	0.123	-0.014	0.057	-0.035	-0.031	0.052	-0.065	-0.074	-0.083	0.075	0.382 (active)	0.029	-0.051	-0.009	0.027	0.053	-0.003	-0.044	-0.078	0.213
MFGE8 (UniProt Q08431)	0.024	0.002	0.168	0.008	0.049	-0.039	-0.057	-0.029	0.033	-0.096	-0.163	-0.058	0.049	0.125	-0.082	0.03	-0.036	0.117	0.007	-0.029
MDN1 (UniProt Q9NU22)	-0.094	0	-0.15	-0.195	-0.245	-0.089	0.02	0.011	-0.052	-0.089	-0.002	-0.087	-0.138	-0.058	0.112	0.098	0.075	-0.037	-0.032	0.082
IPO11 isoform 2 (UniProt Q9UI26)	-0.056	0.045	0.012	-0.03	-0.049	0.039	-0.008	-0.029	-0.132	0.069	-0.004	-0.074	-0.113	-0.039	0.022	0.027	0.048	0.032	-0.027	0.005
INPP1 (UniProt P49441)	0.003	0.094	-0.001	0.067	0.027	0.053	0.037	0.027	-0.135	0.15	-0.11	-0.035	-0.108	-0.036	-0.089	-0.066	0.024	-0.042	0.023	-0.039
KPNA1 (UniProt P52294)	0	-0.02	-0.103	-0.074	0.003	0.047	-0.089	-0.008	-0.088	-0.06	-0.02	-0.014	-0.047	-0.058	0.099	0.036	0.166	0.088	0.064	-0.037
MAPK9 (UniProt P45984)	-0.112	0.003	-0.023	0.047	-0.044	0.134	0.042	0.04	0.015	-0.059	-0.058	-0.023	-0.053	-0.022	-0.028	-0.058	-0.022	-0.012	-0.102	0.187
MFSD5 isoform 2 (UniProt Q6N075)	-0.126	0.009	0.054	0.055	-0.029	-0.057	-0.048	0.009	0.141	0.128	-0.037	0.035	-0.137	-0.089	-0.099	-0.093	-0.009	-0.033	-0.193	-0.049
ITPRIP (UniProt Q8IWB1)	-0.126	-0.016	-0.109	0.035	-0.041	-0.08	0.073	0.012	-0.007	0.061	-0.041	-0.031	-0.373 (active)	-0.021	-0.01	-0.08	-0.076	-0.009	0.019	-0.06
KDELR2 (UniProt P33947)	-0.088	0.072	-0.069	0.035	0.097	-0.082	0.194	0.264	0.125	-0.049	-0.071	0.063	-0.073	-0.133	-0.02	-0.238	-0.026	-0.018	-0.031	-0.097
LDAH isoform 2 (UniProt Q9H6V9)	-0.188	-0.027	0.175	-0.122	-0.215	-0.035	0.082	-0.025	0.076	0.094	-0.049	0.018	0.979 (active)	-0.041	0.014	-0.011	0.061	0.014	-0.16	-0.057
IRAK4 (UniProt Q9NWZ3)	-0.047	0.236 (active)	-0.089	-0.047	-0.143	-0.01	0.011	0.035	-0.116	-0.031	0.349 (active)	-0.088	-0.281 (active)	-0.008	0.053	0.05	0.002	0.027	-0.024	-0.019
